Unmarked numbers belong to inactive results. Inconclusive results are not listed. Active and inactive are the calls of the source. The call rests on the fitted dose curve; in most records, active means well fitted curve in the direction sought with a large enough effect; inconclusive means small, poorly fitted or top-dose-only effect, or another doubt; inactive means no such curve, though single readings can be large; an effect the other way counts as inactive or inconclusive.
Assay: Cell Viability - LYMP1-003 - Assay at 24 hr (AID 963);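 further: plate controls were DMSO only for no effect and tetraoctylammonium bromide positive control for full effect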
Settings: LYMP1-003 lymphoblastoid cell viability; series mostly up to 92.2 µM; viability change, negative = cytotoxic: at the top concentration
Procedure, shortened: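 Concentration-response qHTS: ATP loss measured by CellTiter-Glo luminescence after 24 h compound exposure at 37 C. Cells were LYMP1-003 human lymphoblastoid, 2500 per well. AC50 derived via standard Hill equation modeling.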

SMILES | viability change, negative = cytotoxic [%]
CCCCCCc1ccc(-c2ccc(C#N)cc2)cc1 | -9.96
Nc1cnn([C@@H]2O[C@H](CO)[C@@H](O)[C@H]2O)c(=O)n1 | 4.29
CCCCCCCCOc1ccc(C(=O)O)cc1 | -3.81
Oc1c(Cl)cc(Cl)c(Cl)c1Cl | -3.81
CC(C)OCC1CO1 (centres undefined) | 0.0779
C/C(Cl)=C/CCl | -2.7
CCCCNCC | 1.05
O=c1[nH]ncc2ccccc12 | 0.695
c1ccc(COCc2ccccc2)cc1 | 1.85
O=[N+]([O-])c1cccc(I)c1 | -0.8
Nc1ccc2c(c1)C(=O)c1ccccc1C2=O | -16
c1ccc2c(c1)ccc1ccccc12 | 8.53
Nc1ccc(N=Nc2ccccc2)c(N)c1 | -6.73
Cc1ccc(C(=O)O)cc1[N+](=O)[O-] | 1.8
COc1ccc([N+](=O)[O-])cc1N | 0.128
OCC(CO)(CBr)CBr | -0.949
Nc1cc(C(=O)O)c(O)c(S(=O)(=O)O)c1 | 3.88
Oc1ccc2c(c1)OCO2 | -3.82
c1ccncc1 | -2.35
CC(=O)OC1CC(C)OC(C)O1 (centres undefined) | 0.965

SMILES | viability change, negative = cytotoxic [%]
O=C(OCc1ccccc1)c1ccccc1O | 5.32
C/C=C/C=C/C=O | -19.4
CCN(CC)c1ccc2c(C)cc(=O)oc2c1 | 3.17
c1c[nH]cn1 | 1.34
c1ccc(SCCSc2ccccc2)cc1 | -3.2
O=C(O)/C=C/c1ccc(/C=C/C(=O)O)cc1 | -5.75
CCCCOC(=O)COc1ccc(Cl)cc1Cl | 0.125
CC(=O)OC(C(=O)c1ccccc1)c1ccccc1 (centres undefined) | -2.08
CCCCCCN | 1.62
CC(=O)Nc1cccc(C)c1 | 4.66
CCC(Cl)CC(Cl)C(Cl)C(Cl)C(Cl)C(C)Cl (centres undefined) | 2.14
COc1ccc(C)cc1N | 5.94
CCc1ccc(C(c2ccc(CC)cc2)C(Cl)Cl)cc1 | -1.27
C[C@@H]1CC2(OC(O)[C@]3(C)O[C@H]23)O[C@H]2C[C@@]3(C)[C@@H]4CC[C@H]5C(C)(C)C(O[C@@H]6OC[C@@H](O)[C@H](O)[C@H]6O)CC[C@@]56C[C@@]46CC[C@]3(C)[C@@H]12 (some centres undefined) | -26.7
O=[N+]([O-])c1ccccc1Nc1ccccc1 | -0.633
C=CC1CO1 (centres undefined) | -0.266
COc1cc(-c2ccc(N=C=O)c(OC)c2)ccc1N=C=O | -4.41
CCOC(=O)C1OC1c1ccccc1 (centres undefined) | -6.3
COc1ccc(C(=O)Nc2ccccc2)cc1[N+](=O)[O-] | 1.71

Assay: Cell Viability - LYMP1-003 - Assay at 40 hr (AID 964); further: on the % scale 0 is the no-effect control and ±100 the full control effect; nearly all actives have a fitted effect of over 60% in size
Settings: LYMP1-003 lymphoblastoid viability; series mostly up to 92.2 µM; activity change, negative = cytotoxic: at the top concentration
Procedure, shortened: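 Viability is taken as cellular ATP, read by CellTiter-Glo luminescence after 40 h of compound exposure at 37 C. Cells: human lymphoblastoid line LYMP1-003 at 2500/well; AC50 values derived by Hill-equation fitting of concentration-response data.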

SMILES | activity change, negative = cytotoxic [%]
CCCCCCc1ccc(-c2ccc(C#N)cc2)cc1 | -6.9
Nc1cnn([C@@H]2O[C@H](CO)[C@@H](O)[C@H]2O)c(=O)n1 | -17.2
CCCCCCCCOc1ccc(C(=O)O)cc1 | -8.3
Oc1c(Cl)cc(Cl)c(Cl)c1Cl | -2.29
CC(C)OCC1CO1 (centres undefined) | 4.23
C/C(Cl)=C/CCl | -1.01
CCCCNCC | -10.1
O=c1[nH]ncc2ccccc12 | -3.07
c1ccc(COCc2ccccc2)cc1 | -4.76
O=[N+]([O-])c1cccc(I)c1 | -4.66
Nc1ccc2c(c1)C(=O)c1ccccc1C2=O | -22.3
c1ccc2c(c1)ccc1ccccc12 | -3.37
Nc1ccc(N=Nc2ccccc2)c(N)c1 | -18.8
Cc1ccc(C(=O)O)cc1[N+](=O)[O-] | 3.21
COc1ccc([N+](=O)[O-])cc1N | -4.42
OCC(CO)(CBr)CBr | -1.42
Nc1cc(C(=O)O)c(O)c(S(=O)(=O)O)c1 | 1.04
Oc1ccc2c(c1)OCO2 | -14.2
c1ccncc1 | -5.82

SMILES | activity change, negative = cytotoxic [%]
CC(=O)OC1CC(C)OC(C)O1 (centres undefined) | -5.91
O=C(OCc1ccccc1)c1ccccc1O | 6.61
CCN(CC)c1ccc2c(C)cc(=O)oc2c1 | -10.7
c1c[nH]cn1 | -1.35
c1ccc(SCCSc2ccccc2)cc1 | -7.7
O=C(O)/C=C/c1ccc(/C=C/C(=O)O)cc1 | -1.87
CCCCOC(=O)COc1ccc(Cl)cc1Cl | -12.2
CC(=O)OC(C(=O)c1ccccc1)c1ccccc1 (centres undefined) | -1.67
CCCCCCN | 5.51
CC(=O)Nc1cccc(C)c1 | -9.86
CCC(Cl)CC(Cl)C(Cl)C(Cl)C(Cl)C(C)Cl (centres undefined) | -13.9
COc1ccc(C)cc1N | -0.715
CCc1ccc(C(c2ccc(CC)cc2)C(Cl)Cl)cc1 | 0.143
O=[N+]([O-])c1ccccc1Nc1ccccc1 | -1.17
C=CC1CO1 (centres undefined) | -0.422
COc1cc(-c2ccc(N=C=O)c(OC)c2)ccc1N=C=O | -25.9
CCOC(=O)C1OC1c1ccccc1 (centres undefined) | -12.5
COc1ccc(C(=O)Nc2ccccc2)cc1[N+](=O)[O-] | -7.85

Assay: Cell Viability - LYMP2-003 (AID 965);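 further: cells exposed to compounds for 24 h before reading; nearly all actives have a fitted effect of over 50% in size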; further: potency means the concentration at half of the fitted maximal effect;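 on activity change, negative = cytotoxicity: 0% = DMSO only and full effect = 92 µM tetraoctylammonium bromide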
Settings: LYMP2-003 lymphoblastoid cell viability; series mostly up to 92.2 µM; activity change, negative = cytotoxicity: at the top concentration
Procedure, shortened: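 CellTiter-Glo luminescence quantified ATP loss after 24 h compound treatment of LYMP2-003 lymphoblastoid cells at 37 C. Titration series were fitted with the standard Hill equation to give AC50.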

SMILES | activity change, negative = cytotoxicity [%] | Potency
CCCCCCc1ccc(-c2ccc(C#N)cc2)cc1 | -8.9 | –
CCCCCCCCOc1ccc(C(=O)O)cc1 | 7.08 | –
Oc1c(Cl)cc(Cl)c(Cl)c1Cl | 14 | –
CC(C)OCC1CO1 (centres undefined) | 4.74 | –
C/C(Cl)=C/CCl | 11.2 | –
CCCCNCC | 18.1 | –
O=c1[nH]ncc2ccccc12 | 1.95 | –
c1ccc(COCc2ccccc2)cc1 | 19.6 | –
O=[N+]([O-])c1cccc(I)c1 | 10.3 | –
Nc1ccc2c(c1)C(=O)c1ccccc1C2=O | -14.1 | –
c1ccc2c(c1)ccc1ccccc12 | -4.84 | –
Nc1ccc(N=Nc2ccccc2)c(N)c1 | -3.23 | –
Cc1ccc(C(=O)O)cc1[N+](=O)[O-] | 6.68 | –
COc1ccc([N+](=O)[O-])cc1N | 2.03 | –
OCC(CO)(CBr)CBr | 10.1 | –
Nc1cc(C(=O)O)c(O)c(S(=O)(=O)O)c1 | 11.1 | –
Oc1ccc2c(c1)OCO2 | 12.5 | –
c1ccncc1 | 24.6 | –
CC(=O)OC1CC(C)OC(C)O1 (centres undefined) | 22 | –

SMILES | activity change, negative = cytotoxicity [%] | Potency
O=C(OCc1ccccc1)c1ccccc1O | -7.82 | –
C/C=C/C=C/C=O | – | 39.8 µM (active)
CCN(CC)c1ccc2c(C)cc(=O)oc2c1 | 8.47 | –
c1c[nH]cn1 | 12.1 | –
c1ccc(SCCSc2ccccc2)cc1 | 9.93 | –
O=C(O)/C=C/c1ccc(/C=C/C(=O)O)cc1 | 16.3 | –
CCCCOC(=O)COc1ccc(Cl)cc1Cl | 10.8 | –
CC(=O)OC(C(=O)c1ccccc1)c1ccccc1 (centres undefined) | 0.281 | –
CCCCCCN | 8.81 | –
CC(=O)Nc1cccc(C)c1 | -11.2 | –
CCC(Cl)CC(Cl)C(Cl)C(Cl)C(Cl)C(C)Cl (centres undefined) | 4.62 | –
COc1ccc(C)cc1N | -0.445 | –
CCc1ccc(C(c2ccc(CC)cc2)C(Cl)Cl)cc1 | -2.32 | –
C[C@@H]1CC2(OC(O)[C@]3(C)O[C@H]23)O[C@H]2C[C@@]3(C)[C@@H]4CC[C@H]5C(C)(C)C(O[C@@H]6OC[C@@H](O)[C@H](O)[C@H]6O)CC[C@@]56C[C@@]46CC[C@]3(C)[C@@H]12 (some centres undefined) | -23.8 | –
O=[N+]([O-])c1ccccc1Nc1ccccc1 | 5.09 | –
C=CC1CO1 (centres undefined) | 10.3 | –
COc1cc(-c2ccc(N=C=O)c(OC)c2)ccc1N=C=O | 8.64 | –
CCOC(=O)C1OC1c1ccccc1 (centres undefined) | 4.56 | –
COc1ccc(C(=O)Nc2ccccc2)cc1[N+](=O)[O-] | 5.23 | –
